The sample as a whole holds a higher share of hits than the screen did.
Pf Dd2 inh – qHTS Primary assay for Inhibitors of Plasmodium falciparum Dd2 growth in vitro; AID 1347417, 2020; P. falciparum Dd2 growth, SYBR Green, 72 h; Potency, µM (highest dose often 28.9 µM), for inactives: top-dose activity, negative = inhibition, usual class: inhibitors; hit rate 4.3% among 120,000; active = well fitted inhibition curve with a large enough effect;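 also: plate controls were DMSO vehicle for no effect and reference drug for full effect; nearly all actives have a fitted effect of over 65% in size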
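Readout: SYBR Green fluorescence, 485 nm excitation, 535 nm emission, after ~16 h lysis at 37C. Before that, Dd2-infected red cells (2.5% hematocrit) grew 72 h with compound, 29 uM top final concentration.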
Starred values were filed as active, the others as inactive; i = inactive; [ ] = remark or other dose. Potency is read from the fitted curve at half-maximal effect.

SMILES | Pf Dd2 inh
Cc1ccc(NC(=O)CCC2CCN(C(=O)c3ccccc3)CC2)cc1F | i
COC[C@@]12CC[C@@H](N3CCOCC3)C[C@H]1CCN(c1nccc(N)n1)C2 | 7%
COc1cccc(S(=O)(=O)N2C[C@@H](F)C[C@H]2C(=O)N2CCCCC2)c1 | 6%
C#C[C@H]1CN2CC[C@H]1C[C@@H]2CNS(=O)(=O)c1ccc(C)cc1 | -9%[44.1 µM]
CO[C@H]1C(=O)N(C(C)C)[C@H]1C1CCN(S(=O)(=O)c2cccnc2)CC1 | -21%
CNC(=O)[C@@H]1CN(C(=O)NCc2cccc(OC)c2)C[C@H]1c1n[nH]c(C)n1 | 2%
O=C(NCc1ccco1)N1CC(n2cc(COc3ccccc3)nn2)C1 | -12%
COc1ccc(NC(=O)c2ccc3c(c2)N(C)C2CCCCCN2C3=O)cc1F (stereo not drawn) | i
COc1cc(CN2CCCC(c3[nH]ccc3C(N)=O)C2)ccc1F (stereo not drawn) | -29%
O=C1N(Cc2ccc(F)cc2)C[C@H]2CN(Cc3ccccn3)CCN12 | i
Cc1nc(-c2cccs2)cc([C@H]2CN3CC[C@H]2C[C@@H]3CO)n1 | 11µM*
CCOc1ccc(CNC(=O)c2ccc3c(c2)N(CC)CCS3)cc1 | 36%
Cc1nc(C2CC(NC(=O)c3cnc(N)nc3C(F)(F)F)C2)cc(=O)[nH]1 (stereo not drawn) | -4%
Cc1ccc(-c2nc(CCNC(=O)c3ccc(C)c(C)c3)cs2)cc1 | 14%
C=C[C@H]1CN2CC[C@H]1C[C@@H]2CNCc1ccc(SC)cc1 | 7.1µM*
COc1ccc(N2Cc3c(ncnc3N3CCC(N4CCCCC4)CC3)N(C)CC2=O)cc1 | -18%
CCOC(=O)C1=CN(CC(=O)NC(C)c2ccccc2)S(=O)(=O)N=C1C (stereo not drawn) | 30%
CN1C(=O)[C@H]2CN(Cc3ccc4[nH]ccc4c3)C[C@H]2C1=O | i
COc1ccc(CN2C(=O)[C@@H]3C[C@@H](O)CN3C3(CN(Cc4cnc5ccccc5c4)C3)C2=O)cc1 | 7.1µM*
CO[C@H]1C(=O)N(C2CCN(C(=O)c3cccc4[nH]ccc34)CC2)[C@H]1c1ccncc1 | 2%
O=C(NCCc1ccccc1)C1c2ccccc2C(=O)N(Cc2ccccc2)C12CCCC2 (stereo not drawn) | i
Cc1cc(C)n(CCCNC(=O)c2cc(COc3ccc4sc(C)nc4c3)on2)n1 | -11%
CCOCCOC1CCN(S(=O)(=O)c2cccc(OC)c2)CC1 | i
COc1cccc(NC(=O)CCC2CCN(C(=O)c3cnc(C)[nH]c3=O)CC2)c1 | -6%
Cc1nc(-c2ccccc2Br)cc([C@H]2CN3CC[C@H]2C[C@@H]3CNC(=O)c2ccc(C(C)(C)C)cc2)n1 | 3.2µM*
SMILES | Pf Dd2 inh
Cc1nc(CN2CCN(C(=O)[C@H]3CC[C@@H](N)C3)CC2)cs1 | 22%
Cc1noc(-c2ccccc2Cl)c1C(=O)N1CCC(Cc2ccccc2)CC1 | -23%
Cc1ccc(-n2ncc(C(=O)NCc3cccs3)c2C2CCN(C(=O)OC(C)(C)C)CC2)cc1 | i
O=C(c1cn2c(n1)CNCC2)N1C[C@H](c2ccccc2)[C@@H]2[C@H]1C1CCN2CC1 | 0%
Cc1ccc(N2CC(NC(=O)c3ccc(S(=O)(=O)N4CCOCC4)cc3)CC2=O)cc1 (stereo not drawn) | i
COc1ccc(NC(=O)Cn2c(N3CCC(C)CC3)nc(C)cc2=O)cc1 | -21%
CCOC(=O)C1CCN(C(=O)C2COC3(CCCCC3)N2C(=O)c2cc(F)cc(F)c2)CC1 (stereo not drawn) | i
COc1ccccc1N1CCC(N2CCN(CCCc3ccccc3)C(CCO)C2)CC1 (stereo not drawn) | 10µM*
CC[C@H]1CN2CC[C@H]1C[C@@H]2CNCc1ccc(OC)cc1 | 8.9µM*
Cc1ccc([C@@H]2CN(C(=O)c3snnc3C)[C@@H]3C4CCN(CC4)[C@@H]32)cc1 | 14µM*
Cc1nc(-c2ccc(C(F)(F)F)cc2)cc([C@H]2CN3CC[C@H]2C[C@@H]3CNC(=O)C2CC2)n1 | i
O=C(c1ccc(Cl)cc1)N1CCC(OC2CCN(Cc3cccnc3)CC2)CC1 | i
CC1=C[C@@H](CC#N)[C@H](C(C)C)C[C@H]1CC(=O)N1CCN(c2cnccn2)CC1 | 7.1µM*
COc1ccccc1N1CCN([C@@H]2[C@H](O)[C@H](CO)O[C@@H]2CNC(=O)c2ccccc2)CC1 | 13%
CCOc1ccc2c(n1)CCN(C(=O)c1ccccn1)C2 | 38%
Cc1nc(-c2ccccc2Br)cc([C@H]2CN3CC[C@H]2C[C@@H]3CNC(=O)NC2CCCCC2)n1 | i
O=C(c1ccccc1)N1CCCCC12Cc1ccccc1NC2=O (stereo not drawn) | i
O=C(N1C[C@@H](CO)[C@H](c2nc(C3CC3)no2)C1)C1(c2ccccc2)CC1 | 23%
COc1cc(NC(=O)Cn2c(N3CCN(c4ccccc4)CC3)nc(C)cc2=O)cc(OC)c1 | 6.3µM*
CC(=O)NCC(=O)N1Cc2ccccc2CC2(CCN(CC3CCNC3)CC2)C1 (stereo not drawn) | 9%
COc1ccccc1-c1nc(C(=O)N2CCOCC2)n2ccncc12 | 2%
Cc1nc(-c2cccs2)cc([C@H]2CN3CC[C@H]2C[C@@H]3CNC(=O)c2ccc(N(C)C)cc2)n1 | 7.1µM*
O=C(CC1COCCN1)N(Cc1cccnc1)Cc1cccnc1 (stereo not drawn) | 4%
CCN1CCN(CCCNC(=O)c2cnn(-c3ccccc3)c2C2CCN(C(=O)OC(C)(C)C)CC2)CC1 | -29%
O=C(O)c1ccc(-c2cccnc2)cc1 | 1%[44.1 µM]
SMILES | Pf Dd2 inh
CC(C)OC(=O)c1cccnc1SCC(=O)Nc1ccc(C(F)(F)F)cc1Cl | 3.2µM*
O=C1c2c(nc(CNC3CCOCC3)n2Cc2ccccc2)NCCN1CC1CC1 | i
O=C(NCc1ccccc1Cl)C1CCN(C(=O)c2ncn3c2COC(c2ccccc2)C3)CC1 (stereo not drawn) | -20%
O=C(N[C@@H]1CCOC[C@H]1Oc1cccc(F)c1)c1ccc(-n2ccnc2)cc1 | -21%
C=C[C@H]1CN2CC[C@H]1C[C@@H]2CNCc1ccc(N(C)C)cc1 | i
COc1ccc(C(=O)N[C@@H]2CN(C(=O)NCc3ccccc3)CCC[C@H]2O)cc1 | i
O=C(COc1ccccc1)N1CCC(c2nc(C3CCOCC3)no2)CC1 | -7%
Cc1sc2c(c1C)c(=O)n(Cc1ccccc1)c(=O)n2Cc1ccc(F)cc1 | 46%
CCOC(=O)CCNC(=O)N1CCCC(c2nc(-c3cnccn3)no2)CCNC(=O)CC1 (stereo not drawn) | -2%
CC#CCn1cc2c3c(cccc31)[C@H](CC(C)C)N[C@H](C(=O)OC)C2 | i
CSc1cccc(NC(=O)NC[C@H]2C[C@@H]3CCN2C[C@@H]3CN2CCSCC2)c1 | 10µM*
CSc1cccc(NC(=O)NC[C@H]2C[C@@H]3CCN2C[C@@H]3CN(C)c2ccccc2)c1 | 8.9µM*
CC[C@H]1CN2CC[C@H]1C[C@@H]2CN(Cc1ccc(SC)cc1)Cc1ccc(SC)cc1 | 3.5µM*
CCOc1ccc(C(=O)c2cn(Cc3ccc(Cl)cc3)c3cc(OC)c(OC)cc3c2=O)cc1 | 7.9µM*
CN1C[C@@H]2CCCN3CCC[C@@H]([C@H]23)[C@H]1CCCC(=O)Nc1ccc2c(c1)OCCO2 | i
CC(=O)N1CCC(N[C@H]2C[C@@H](Cc3cc(CN4CCOCC4)on3)C2(C)C)CC1 | 5%[44.1 µM]
Cc1ncsc1CN1CCC2(CC1)CC(Cc1nc(-c3ccccc3)no1)CCO2 (stereo not drawn) | i
CN(C)Cc1nnc(C2CCN(C(=O)CCNS(C)(=O)=O)CC2)n1C | 20%

Bioassay records as filed in PubChem.
